Assay [1] is described as follows: rapamycin-like changes in RPL19A-GFP expression – cell-based, S. cerevisiae, multiplex flow cytometry, primary screen (AID 1862; in the data active means percent of DMSO control GFP below about 86%;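 further: lower values mimic rapamycin by blocking the RPL19A rise seen in DMSO cells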). The note with it: S. cerevisiae RPL19A-GFP strain, flow cytometry fluorescence, 3 h; at 10 µM; stronger effect = lower value.
A short description of assay [2]: TOR pathway GLN3 branch reporter MEP2-GFP changes – S. cerevisiae, multiplex flow cytometry, primary screen (AID 1867;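 active means GFP response, as percent of the DMSO control, above the screen-wide mean plus 3 SD, about 139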;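 further: median GFP channel fluorescence of barcode-gated MEP2-GFP cells measured by flow cytometry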). The note with it: S. cerevisiae MEP2-GFP strain, 3 h, at 10 µM, stronger effect = higher value, 100% means same as DMSO wells.
Assay [3] can be described thus: TOR pathway RTG branch CIT2 reporter changes – S. cerevisiae, GFP fusion, multiplex flow cytometry, primary screen (AID 1870;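 active means percent response above a set limit, the screen-wide mean plus 3 SD, cut at about 130% in these data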;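 further: barcoded CIT2-GFP strain pooled with four other GFP strains with rapamycin as positive control; median GFP fluorescence per well over plate mean of DMSO wells so 100% = DMSO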). The note with it: S. cerevisiae CIT2-GFP expression, 3 h, at 10 µM, stronger effect = higher value. For orientation: In flow cytometry, cells or beads pass a laser one at a time.
Assay [4] in a line: TOR pathway LAP4-GFP level changes – S. cerevisiae, multiplex flow cytometry, primary screen (AID 1873;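 active means GFP signal, as percent of the solvent control, above the screen mean plus 3 SD, about 149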). The note with it: S. cerevisiae LAP4-GFP expression, 3 h, at 10 µM, stronger effect = higher value.
Assay [5] in a line: yeast AGP1-GFP level changes, GLN3 branch – cell-based, multiplex flow cytometry, S. cerevisiae, primary screen (AID 1887;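 active means GFP signal above the screen-wide mean plus 3 SD, that is over about 124.5% of the solvent control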;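 further: AGP1-GFP fusion strain of S. cerevisiae within a five-strain barcoded multiplex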). Conditions: 3 h, at 10 µM, stronger effect = higher value.
The nature of assay [6]: reduced mouse 2C T cell binding to pMHC/ICAM-1 vesicles – MLPCN validation set, flow cytometry, LFA-1/ICAM-1 modulator project, pilot screen (AID 2523;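 active means response below a set limit, under 55% cells CD8-positive and vesicle-bound, and CD8 cells' 90th-percentile brightness under 279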;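 on vesicle binding response: mean PE anti-B7-1 fluorescence of CD8+ cells relative to row control; 100% = QL9-loaded vesicles with DMSO vehicle in the same plate row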). The note with it: 2C mouse CD8+ T cells, at 7 µM, stronger effect = lower value; double positive events: measured here: CD8+/vesicle+ event percentage.
For assay [7], the target named is Integrin beta-1 (Homo sapiens) + Integrin alpha-4 (Homo sapiens) (UniProt P13612+P05556). Nature of the assay: alpha4beta1 integrin LIBS antibody binding reduction – U937 cells, HUTS-21 mAb, flow cytometry, validation set, VLA-4 allosteric modulator project, pilot screen (AID 2674;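 active means inhibition above 50%, about 3 SD of the validation set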;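 further: antibody binding induced by the VLA-4 ligand LDV present at three times its Kd; 0% = LDV ligand with antibody and no compound and 100% = antibody without LDV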). The note with it: HUTS-21 LIBS mAb binding, at 6.7 µM, stronger effect = higher value, binding induced by LDV ligand.
Integrin beta-1 (Homo sapiens) + Integrin alpha-4 (Homo sapiens), sequence (P05556 whole entry, looked up): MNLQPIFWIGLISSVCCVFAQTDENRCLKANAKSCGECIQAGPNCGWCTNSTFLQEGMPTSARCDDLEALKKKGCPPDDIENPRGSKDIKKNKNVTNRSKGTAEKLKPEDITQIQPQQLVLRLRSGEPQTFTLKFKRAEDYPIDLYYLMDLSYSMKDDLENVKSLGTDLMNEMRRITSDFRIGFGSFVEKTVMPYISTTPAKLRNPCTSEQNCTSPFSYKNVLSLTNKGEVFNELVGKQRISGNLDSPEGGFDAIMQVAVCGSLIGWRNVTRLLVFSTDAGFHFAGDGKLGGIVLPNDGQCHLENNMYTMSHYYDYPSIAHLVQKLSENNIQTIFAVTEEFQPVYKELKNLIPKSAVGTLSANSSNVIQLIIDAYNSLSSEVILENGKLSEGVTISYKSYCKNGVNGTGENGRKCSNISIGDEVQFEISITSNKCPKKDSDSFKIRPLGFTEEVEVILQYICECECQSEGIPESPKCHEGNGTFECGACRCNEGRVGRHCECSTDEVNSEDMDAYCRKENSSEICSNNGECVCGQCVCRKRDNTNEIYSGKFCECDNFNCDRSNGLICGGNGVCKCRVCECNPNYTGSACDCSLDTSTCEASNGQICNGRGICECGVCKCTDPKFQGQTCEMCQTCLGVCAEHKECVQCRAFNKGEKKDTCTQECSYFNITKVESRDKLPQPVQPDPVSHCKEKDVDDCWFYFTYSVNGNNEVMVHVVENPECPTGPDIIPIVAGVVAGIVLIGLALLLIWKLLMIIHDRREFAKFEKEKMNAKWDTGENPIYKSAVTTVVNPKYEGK
Integrin beta-1 (Homo sapiens) + Integrin alpha-4 (Homo sapiens), sequence (P13612 whole entry, looked up): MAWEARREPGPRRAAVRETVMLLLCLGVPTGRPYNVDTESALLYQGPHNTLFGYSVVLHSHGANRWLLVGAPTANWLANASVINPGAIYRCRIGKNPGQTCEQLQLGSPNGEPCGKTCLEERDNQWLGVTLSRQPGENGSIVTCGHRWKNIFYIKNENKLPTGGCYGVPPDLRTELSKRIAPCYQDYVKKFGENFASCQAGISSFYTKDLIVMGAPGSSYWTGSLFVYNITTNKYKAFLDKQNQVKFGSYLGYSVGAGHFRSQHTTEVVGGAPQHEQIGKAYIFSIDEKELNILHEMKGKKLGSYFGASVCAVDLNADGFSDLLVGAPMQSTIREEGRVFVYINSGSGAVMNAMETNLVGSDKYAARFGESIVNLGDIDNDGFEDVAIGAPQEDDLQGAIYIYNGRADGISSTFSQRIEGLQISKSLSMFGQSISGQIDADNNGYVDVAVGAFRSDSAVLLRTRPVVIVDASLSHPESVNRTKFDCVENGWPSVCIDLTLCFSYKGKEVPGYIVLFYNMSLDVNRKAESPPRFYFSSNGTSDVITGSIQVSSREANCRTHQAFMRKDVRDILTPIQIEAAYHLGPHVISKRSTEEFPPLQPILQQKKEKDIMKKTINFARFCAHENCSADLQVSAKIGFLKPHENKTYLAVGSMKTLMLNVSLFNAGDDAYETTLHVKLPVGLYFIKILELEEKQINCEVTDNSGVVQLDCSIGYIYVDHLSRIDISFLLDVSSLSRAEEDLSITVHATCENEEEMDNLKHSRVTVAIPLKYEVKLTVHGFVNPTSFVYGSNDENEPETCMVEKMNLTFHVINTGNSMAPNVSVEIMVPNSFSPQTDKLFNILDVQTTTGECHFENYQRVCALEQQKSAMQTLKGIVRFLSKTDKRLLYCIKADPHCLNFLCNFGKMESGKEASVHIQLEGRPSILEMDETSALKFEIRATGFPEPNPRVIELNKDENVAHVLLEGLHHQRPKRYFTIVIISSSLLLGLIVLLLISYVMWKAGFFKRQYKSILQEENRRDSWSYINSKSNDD

The target of assay [8] is Beta-adrenergic receptor kinase 1 (Homo sapiens) (UniProt P25098). Nature of the assay: GRK2 binders displacing RNA aptamer, biochemical, validation, human GRK2, bead flow cytometry (AID 488806;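 active means aptamer binding inhibition above 30%, about 3 SD of noise from non-fluorescent compounds; inactive means inhibition at or below 30%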). Conditions: bead-bound GRK2, FAM-aptamer displacement, at 10 µM, stronger effect = higher value.
Beta-adrenergic receptor kinase 1 (Homo sapiens), sequence (P25098 whole entry, looked up): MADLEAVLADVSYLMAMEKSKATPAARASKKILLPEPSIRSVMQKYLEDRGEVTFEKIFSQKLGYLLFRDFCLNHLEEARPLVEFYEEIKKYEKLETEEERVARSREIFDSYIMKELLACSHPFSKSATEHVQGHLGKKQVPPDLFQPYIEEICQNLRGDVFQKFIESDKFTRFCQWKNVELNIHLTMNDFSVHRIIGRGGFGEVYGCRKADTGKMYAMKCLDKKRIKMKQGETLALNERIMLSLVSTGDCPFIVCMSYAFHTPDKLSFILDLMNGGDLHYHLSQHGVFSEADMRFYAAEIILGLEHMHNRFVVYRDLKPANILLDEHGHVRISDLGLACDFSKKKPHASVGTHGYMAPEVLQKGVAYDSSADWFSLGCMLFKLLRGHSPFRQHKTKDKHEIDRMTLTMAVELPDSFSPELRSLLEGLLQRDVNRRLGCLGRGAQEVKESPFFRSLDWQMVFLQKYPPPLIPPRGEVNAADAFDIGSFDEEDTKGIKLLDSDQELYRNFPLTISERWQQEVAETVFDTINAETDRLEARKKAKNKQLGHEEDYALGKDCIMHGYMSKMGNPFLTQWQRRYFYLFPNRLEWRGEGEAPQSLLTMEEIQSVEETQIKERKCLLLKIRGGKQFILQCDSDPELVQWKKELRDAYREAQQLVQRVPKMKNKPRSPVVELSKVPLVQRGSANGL
Assay [9] addresses Beta-2 adrenergic receptor (Homo sapiens) (UniProt P07550). Description: agonist-induced loss of surface beta2AR – cell-based, FAP fluorogen, flow cytometry, validation set, pilot screen (AID 504459;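 active means percent response above 42, roughly 3 SD of non-fluorescent test compounds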;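 further: agonist-driven loss of surface beta2AR via internalization measured by FAP dye flow cytometry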). Conditions: Am2.2-beta2AR cells, at 10 µM, stronger effect = higher value.
Assay [10] addresses AP-2 complex subunit beta (Homo sapiens) (UniProt P63010). Nature of the assay: beta-arrestin/AP2 interaction blockers – biochemical, validation set, GST-AP2 beads, flow cytometry, pilot screen (AID 504541;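 active means inhibition above 54%, about 3 SD of non-fluorescent compounds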;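 further: AP2 carries R879A mutation and is captured from E. coli lysate; bead-bound FITC arrestin peptide fluorescence measuring arrestin peptide binding to AP2; 0% = DMSO wells and 100% = excess unlabeled arrestin peptide control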). Conditions: FITC arrestin peptide, at 10 µM, stronger effect = higher value, AP2 beta2 appendage fragment, R879A mutant.
Assay [11] in a line: cytosolic pH regulators acting via V-ATPase – S. cerevisiae, pHLuorin, HTS validation (AID 504600; in the data active means response above about 15%;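 further: plate controls were DMSO for no effect and reference compound for full effect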). Conditions: V-ATPase proton transport, at 10 µM, stronger effect = higher value.
The subject of assay [12] is anti-desmoglein-3 scFv antibody binding to human DSG3. Description: blockers of pathogenic pemphigus antibody–desmoglein-3 binding – biochemical, validation compound set, bead-based, flow cytometry, pilot screen (AID 588368;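 active means binding below the plate cutoff, the plate median minus 3 SD, with a reading above zero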;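 further: signal is the median channel fluorescence of bead-bound GFP antibody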). The note with it: Protein G beads, DSG3-Fc, scFv-GFP binding, at 10 µM, stronger effect = lower value.
Assay [13] can be described thus: Nile Red efflux blockade in pump-expressing yeast – validation compound set, multiplex, phenotypic, pilot screen (AID 588506;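 active means efflux inhibition above 0.42, the validation set average plus 4 SD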;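 further: Nile Red retained in cells so higher fluorescence means more efflux inhibition; 0 = negative control wells and 1 = enniatin B 25 µM full block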). Conditions: S. cerevisiae pump-expressing triplex, Nile Red efflux flow cytometry; at 10 µM; stronger effect = higher value; the pumps come from Candida albicans.
In assay [14] the target is ATP-binding cassette sub-family B member 6 (Homo sapiens) (UniProt Q9NP58). Description: blockers of ABCB6-driven porphyrin uptake – K562-ABCB6 cells, flow cytometry, validation set, pilot screen (AID 588550).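 Further: 0% = DMSO wells and 100% = benzethonium chloride 70 µM positive control.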 Conditions: K562-ABCB6 porphyrin accumulation, 1 h, at 10 µM, stronger effect = higher value.
ATP-binding cassette sub-family B member 6 (Homo sapiens), sequence (Q9NP58 whole entry, looked up): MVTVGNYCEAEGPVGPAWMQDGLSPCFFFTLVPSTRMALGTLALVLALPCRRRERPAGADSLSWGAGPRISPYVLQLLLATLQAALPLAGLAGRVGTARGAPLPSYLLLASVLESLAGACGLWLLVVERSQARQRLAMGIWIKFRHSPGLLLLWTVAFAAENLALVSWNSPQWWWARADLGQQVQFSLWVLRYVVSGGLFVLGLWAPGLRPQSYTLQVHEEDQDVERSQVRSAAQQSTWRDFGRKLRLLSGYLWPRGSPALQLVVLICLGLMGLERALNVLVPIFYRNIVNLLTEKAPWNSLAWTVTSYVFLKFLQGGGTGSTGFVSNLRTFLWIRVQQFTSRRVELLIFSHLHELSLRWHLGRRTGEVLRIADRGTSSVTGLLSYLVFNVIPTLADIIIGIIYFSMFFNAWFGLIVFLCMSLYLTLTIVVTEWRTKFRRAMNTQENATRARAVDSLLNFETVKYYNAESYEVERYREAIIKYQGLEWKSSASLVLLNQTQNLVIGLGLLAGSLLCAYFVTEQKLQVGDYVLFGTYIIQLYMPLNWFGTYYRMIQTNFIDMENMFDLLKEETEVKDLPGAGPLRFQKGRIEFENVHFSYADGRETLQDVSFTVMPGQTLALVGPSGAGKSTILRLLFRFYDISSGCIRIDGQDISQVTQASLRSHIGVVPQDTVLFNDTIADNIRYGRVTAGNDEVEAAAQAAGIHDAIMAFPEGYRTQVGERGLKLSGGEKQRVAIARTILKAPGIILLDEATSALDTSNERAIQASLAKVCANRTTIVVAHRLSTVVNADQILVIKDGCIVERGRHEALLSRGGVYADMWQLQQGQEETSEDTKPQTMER
The nature of assay [15]: AML differentiation inducers, ER-HoxA9 marrow cells – cell-based, GFP/MAC1 double positive, flow cytometry, validation set, primary screen (AID 588685;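 active means differentiation response of at least 50%, scaled between solvent and reference control, from cells with both markers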;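 further: compound exposure lasts four days before antibody staining and flow analysis; 0% = DMSO wells and 100% = 5 µM fulvestrant positive control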). The note with it: stronger effect = higher value, normalized: vehicle 0, fulvestrant 100.
Assay [16] is described as follows: calorie-restriction mimetic ROS inhibitors, yeast – validation compound set, pilot screen (AID 2706;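 active means superoxide response below 65% of plate, a cut near 3 SD across the whole screen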;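 further: yeast exposed to compound for one week at 30 degrees C before staining; 100% = mean of all compound wells on the same plate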). Conditions: S. cerevisiae aging, superoxide DHE fluorescence; at 10 µM, stronger effect = lower value.

Structures are written as SMILES. Results filed as inconclusive are left out. Calls of active or inactive are those of the source.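 How the source made its calls, unless noted: active means inhibition above the screen-wide mean plus 3 SD, about 51%; inactive means the rest.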

As usually defined, the inhibition is the drop in the measured response relative to a control, in per cent.

AP-2 complex subunit beta (Homo sapiens), sequence (P63010 whole entry, looked up, the tested form may be a part, one chain of several): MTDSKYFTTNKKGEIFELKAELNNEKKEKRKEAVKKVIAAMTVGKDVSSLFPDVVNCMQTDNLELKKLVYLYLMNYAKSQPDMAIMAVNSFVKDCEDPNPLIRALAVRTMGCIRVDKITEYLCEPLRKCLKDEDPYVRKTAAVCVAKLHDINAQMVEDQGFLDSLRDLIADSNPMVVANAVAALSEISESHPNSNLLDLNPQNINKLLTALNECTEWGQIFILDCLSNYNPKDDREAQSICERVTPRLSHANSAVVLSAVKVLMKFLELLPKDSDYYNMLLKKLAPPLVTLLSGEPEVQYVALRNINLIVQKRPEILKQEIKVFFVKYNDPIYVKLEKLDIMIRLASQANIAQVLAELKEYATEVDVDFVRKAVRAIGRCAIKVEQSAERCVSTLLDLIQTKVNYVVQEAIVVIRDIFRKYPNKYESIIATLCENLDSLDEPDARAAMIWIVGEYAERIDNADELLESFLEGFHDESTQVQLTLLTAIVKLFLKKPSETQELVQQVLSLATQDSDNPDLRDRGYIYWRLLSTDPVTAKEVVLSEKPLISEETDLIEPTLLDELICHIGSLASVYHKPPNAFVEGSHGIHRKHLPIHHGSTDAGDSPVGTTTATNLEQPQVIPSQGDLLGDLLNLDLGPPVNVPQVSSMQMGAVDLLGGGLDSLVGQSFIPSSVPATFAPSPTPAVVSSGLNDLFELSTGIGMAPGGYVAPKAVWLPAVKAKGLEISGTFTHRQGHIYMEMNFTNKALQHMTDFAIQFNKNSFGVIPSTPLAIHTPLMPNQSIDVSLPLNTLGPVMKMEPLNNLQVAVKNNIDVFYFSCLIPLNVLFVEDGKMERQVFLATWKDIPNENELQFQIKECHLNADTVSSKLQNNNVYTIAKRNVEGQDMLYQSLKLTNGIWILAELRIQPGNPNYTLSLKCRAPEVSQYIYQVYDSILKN
Beta-2 adrenergic receptor (Homo sapiens), sequence (P07550 whole entry, looked up): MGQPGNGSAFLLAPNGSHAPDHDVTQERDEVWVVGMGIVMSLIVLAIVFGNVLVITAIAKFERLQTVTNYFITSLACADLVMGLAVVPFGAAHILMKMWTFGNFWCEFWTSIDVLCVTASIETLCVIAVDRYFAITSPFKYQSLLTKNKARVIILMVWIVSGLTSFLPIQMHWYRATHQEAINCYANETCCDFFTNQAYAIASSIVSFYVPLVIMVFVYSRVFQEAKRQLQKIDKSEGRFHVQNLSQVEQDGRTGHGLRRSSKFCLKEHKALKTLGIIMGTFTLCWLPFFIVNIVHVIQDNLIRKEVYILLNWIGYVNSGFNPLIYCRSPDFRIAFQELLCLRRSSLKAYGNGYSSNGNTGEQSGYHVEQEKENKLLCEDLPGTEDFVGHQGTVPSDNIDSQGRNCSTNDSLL

`CCOc1ccc(CCn2c(-c3ccco3)nc3ccccc3c2=O)cc1OCC`: the percent of DMSO control GFP in assay [1] is 100% (inactive). Further, the results for the GFP response vs DMSO in assay [2] and in assay [4] were 106% (inactive) and 92.7% (inactive), respectively. Moreover, the percent response of DMSO control in assay [3] is 94.2% (inactive). Also, the GFP response, % of DMSO in assay [5] is 92.6% (inactive). For the same compound, the double positive events in [6] amounted to 62.6%. Further, in [6], the vesicle binding response is 258% (inactive). For the same compound, the inhibition in assay [7] is -18.1% (inactive); in assay [10], 3.57% (inactive); in assay [14], 20% (inactive). The aptamer binding inhibition in assay [8] is 1% (inactive). Also, the response in assay [9] was 2.8% (inactive); in [11], -0.47% (inactive). Also, the binding (% of control) in assay [12] is 91.2% (inactive). Also, the efflux inhibition (fraction of control) in assay [13] was 0.27 (inactive). For the same compound, the differentiation response in assay [15] was 0.24% (inactive).
Regarding `COc1ccccc1C(=O)c1cc2ccc(O)cc2oc1=O`, the percent of DMSO control GFP in [1] is 103% (inactive). Moreover, the GFP response vs DMSO is 110% (inactive) in [2] and 100% (inactive) in assay [4]. For the same compound, the percent response of DMSO control in assay [3] was 105% (inactive). Also, in assay [5], the GFP response, % of DMSO was 100% (inactive). Besides, the double positive events in assay [6] was determined as 57.1%. In assay [6], the vesicle binding response is 147% (inactive). Besides, the figures for the inhibition in assay [7], in assay [10] and in [14] were 12.8% (inactive), -2.87% (inactive) and -208% (inactive), respectively. Besides, the superoxide response (% of plate) in [16] was 99.2% (inactive). Further, the aptamer binding inhibition in [8] is 1% (inactive). Further, in assay [11], the response is 5.05% (inactive). For the same compound, in [12], the binding (% of control) is 104% (inactive). Moreover, the efflux inhibition (fraction of control) in assay [13] was 0.03 (inactive). In addition, the differentiation response in assay [15] is -14.7% (inactive).
As to `Cc1ccc2c(c1)OC(=O)CC2c1ccccc1` (stereo not given), the percent of DMSO control GFP in assay [1] is 100% (inactive). Moreover, the GFP response vs DMSO in assay [2] was 104% (inactive); in [4], 102% (inactive). In addition, in assay [3], the percent response of DMSO control was 96.9% (inactive). In assay [5], the GFP response, % of DMSO was 99.6% (inactive). In addition, the double positive events in assay [6] amounted to 58%. Moreover, the vesicle binding response in assay [6] is 168% (inactive). In addition, the inhibition in [7] is 12.8% (inactive); in assay [10], 31.1% (inactive); in assay [14], 0% (inactive). Further, in assay [16], the superoxide response (% of plate) was 111% (inactive). The aptamer binding inhibition in assay [8] was 5% (inactive). Also, in assay [11], the response was -9.91% (inactive). For the same compound, the binding (% of control) in assay [12] is 95.6% (inactive). Further, in [13], the efflux inhibition (fraction of control) is 0.06 (inactive). Moreover, the differentiation response in assay [15] is -11.5% (inactive).
As to `CCc1cc(=O)oc2cc(C)c(CN3CCCC(C)C3)c(O)c12` (stereo not given), the percent of DMSO control GFP in assay [1] is 102% (inactive). Moreover, the values for the GFP response vs DMSO in assay [2] and in assay [4] were 103% (inactive) and 84.3% (inactive), respectively. Also, the percent response of DMSO control in assay [3] was 103% (inactive). In assay [5], the GFP response, % of DMSO was 94.9% (inactive). In assay [6], this compound gave a double positive events of 52.2%. The vesicle binding response in assay [6] was 161% (inactive). Also, the results for the inhibition in assay [7], in assay [10] and in [14] were -5.84% (inactive), 26.7% (inactive) and 5% (inactive), respectively. For the same compound, the superoxide response (% of plate) in [16] was 105% (inactive). In addition, in [8], the aptamer binding inhibition is 2% (inactive). In assay [11], the response is -0.18% (inactive). Further, the binding (% of control) in assay [12] is 73.4% (inactive). Besides, the efflux inhibition (fraction of control) in [13] is 0.18 (inactive). For the same compound, the differentiation response in assay [15] is -18% (inactive).
In the case of `CCN(CC)CCOC(=O)C1(C2CCCCC2)CCCCC1`, the percent of DMSO control GFP in assay [1] is 110% (inactive). Moreover, the GFP response vs DMSO was 101% (inactive) in [2] and 110% (inactive) in assay [4]. Also, in assay [3], the percent response of DMSO control is 106% (inactive). For the same compound, the GFP response, % of DMSO in assay [5] was 108% (inactive). In [6], the double positive events was 50.5%. The vesicle binding response in assay [6] was 162% (inactive). Further, the figures for the inhibition in assay [7], in assay [10] and in assay [14] were 5.36% (inactive), -6.04% (inactive) and -45% (inactive), respectively. Besides, the superoxide response (% of plate) in assay [16] is 110% (inactive). Also, the aptamer binding inhibition in assay [8] is -2% (inactive). Besides, in [11], the response was 1.87% (inactive). Further, in assay [12], the binding (% of control) is 101% (inactive). Moreover, in assay [13], the efflux inhibition (fraction of control) was 0.25 (inactive). For the same compound, in [15], the differentiation response was -27.6% (inactive).

Values taken from PubChem BioAssay.
